Drawing on PubChem BioAssay (EPA / NIEHS), this text covers outcome for 40 compounds.

The source made the active and inactive calls. Rule for the calls: active = hit-call score of the fitted dose curve at least 0.9, where 1 is the maximum; inactive = score below 0.9.

The test in a line: ATG_M_61_CIS: Attagene CIS-FACTORIAL HepG2 Assay for M61 Transcription Factor (Internal Marker) (AID 2282937). As to conditions: HepG2 Attagene CIS-FACTORIAL M61 internal marker reporter; actives raise or lower the signal. The protocol:
ATG_CIS is a cell-based, multiplexed-readout assay that uses HepG2, a human liver cell line, with measurements taken at 24 hours after chemical dosing in a 24-well plate.ATG_M_61_CIS is one of 52 assay component(s) measured or calculated from the ATG_CIS assay. It is designed to make measurements of mRNA induction, a form of inducible reporter, as detected with fluorescence intensity signals by Reverse transcription polymerase chain reaction (RT-PCR) and Capillary electrophoresis technology.Data from the assay component ATG_M_61_CIS was analyzed into 1 assay endpoint. This assay endpoint, ATG_M_61_CIS, was analyzed with bidirectional fitting relative to DMSO as the negative control and baseline of activity. Using a type of inducible reporter, measures of mRNA for gain or loss-of-signal activity can be used to understand the background control at the transcription factor-level as they relate to the gene . Furthermore, this assay endpoint can be referred to as a secondary readout, because this assay has produced multiple assay endpoints where this one serves a background control function. To generalize the intended target to other relatable targets, this assay endpoint is annotated to the background measurement intended target family, where the subfamily is internal marker.
Human liver HepG2 cells are transiently transfected with multiple reporter transcription units (MRTUs) in 6-well plates using FuGene 6 reagent (Roche; 3 ml FuGene/1 mg DNA). The MRTU constructs are regulated by a cis-regulating element (promoter). […] A major difference between the CIS and TRANS system is that in CIS activities of endogenous TFs are measured, whereas the TRANS assay evaluates changes in activities of exogenous, chimeric NR-Gal4 proteins. […] At the end of 24 hour incubation, total RNA was isolated using TriZol reagent (Invitrogen). The isolated RNA is then reverse-transcribed using oligo(dT) primer and Mo-MLV reverse transcriptase (Invitrogen) with DNAse I (Ambion) treatment for 30 min. The one-tenth of the produced cDNA was amplified by PCR using Taq DNA polymerase (Invitrogen) and two reporter sequence-specific primers. The PCR products were fluorescently labeled by primer extension with 6-arboxyfluorescein (6-FAM) 5'-labeled reporter sequence-specific primer (2 min at 95 C, 20 s at 68 C and 10 min at 72 C) and these products were digested with 5U of HpaI (New England Biolabs) for 2h at 37 C. The fragments were purified using Qiaquick PCR columns (Qiagen), analyzed on an ABI 3130xL genetic analyzer (Applied Biosystems) with peak positions identified by using a set of X-rhodamine (ROX)-labeled MapMarker1000 molecular weight standards (BioVentures). The raw capillary electrophoresis data was processed using Attagraph software (Attagene).
On to `CN1C[C@H](C(=O)N[C@]2(C)O[C@@]3(O)[C@@H]4CCCN4C(=O)[C@H](Cc4ccccc4)N3C2=O)C=C2c3cccc4[nH]cc(c34)C[C@H]21`, for which the outcome was inactive.
As to `C#CC1(O)CCCCC1`, the outcome was inactive.
Then `CC(=O)c1cc2c(cc1C)C(C)(C)C(C)CC2(C)C` (stereo not given), with “inactive”; and `CCOC(=O)C1OC1(C)c1ccccc1` (stereo not given), with “inactive”.
Then `O=c1c2ccccc2c(=O)c2c1cc(Cl)c1[nH]c3c([nH]c12)c(Cl)cc1c(=O)c2ccccc2c(=O)c13`, with “inactive”.
On to `O=[N+]([O-])c1ccc(Cl)cc1`, for which the call was inactive.
Regarding `Cl/C=C\CCl`, the compound was classed as inactive.
In the case of `CN(N=O)c1ccccc1` it was “inactive”.
In the case of `Clc1ccc(-c2ccccc2)cc1` it was “inactive”.
In the case of `O=C(O)C(Br)Br` it was “inactive”; in that of `CC(C)COP(=O)(OCC(C)C)OCC(C)C`, “inactive”; in that of `CN(C)N`, “inactive”.
Consider `CC1(C)[C@H](C(=O)O[C@H](C#N)c2cccc(Oc3ccccc3)c2)[C@@H]1C=C(Br)Br`, for which the result was inactive.
In the case of `O=C(O)CCCc1ccc(N(CCCl)CCCl)cc1` it was “inactive”; in that of `[Cl-].[Cl-].[Cl-].[Yb+3]`, “inactive”; in that of `CC1CCCC1.[C-]#[O+].[C-]#[O+].[C-]#[O+].[Mn]`, “inactive”.
Take `O=C1C(Cl)=C(Cl)C(=O)C(Cl)=C1Cl`: the result was inactive.
In the case of `C[C@]12CCC(=O)C(O)=C1CC[C@@H]1[C@@H]2CC[C@]2(C)C(=O)CC[C@@H]12` it was “inactive”; in that of `CC1(C)C(=O)NC(=O)NC1=O`, “inactive”; in that of `CCOC(=O)NC(=S)Nc1ccccc1NC(=S)NC(=O)OCC`, “inactive”.
In the case of `COc1cc(OC)nc(Oc2cccc(Oc3nc(OC)cc(OC)n3)c2C(=O)O)n1` it was “inactive”; in that of `CC1CCC(=O)O1` (stereo not given), “inactive”; in that of `Oc1cc(Cl)ccc1Cl`, “inactive”.
In the case of `CCOC(=O)N(C)N=O` it was “inactive”; in that of `CCCCOP(=O)(O)OCCCC`, “inactive”; in that of `O=P(O)(Oc1ccccc1)Oc1ccccc1`, “inactive”.
Take `BrCBr`: the result was inactive.
Then `CCCCOC(=O)CCC(=O)OCCCC`, with “inactive”; and `[Cl][Sb]([Cl])[Cl]`, with “inactive”.
In the case of `C=CCO` it was “inactive”; in that of `[CH3][Sn]([Cl])([Cl])[Cl]`, “inactive”; in that of `C=CC(=O)OC`, “inactive”.
In the case of `CCCCCCCCCCCC#N`, the compound was classed as inactive.
Then `CCC(C)c1cc(C(C)(C)C)cc(-n2nc3ccccc3n2)c1O` (stereo not given), with “inactive”.
With `CCCC=NO`, the call was inactive.
For the compound `ClCCCCCCCl`, the compound was called inactive.
Then `C=C(Cl)Cl`, with “inactive”; and `CC1OC(C)OC(C)O1` (stereo not given), with “inactive”.
Turning to `CCOC(=O)COc1ccc(Cl)cc1Cl`, the result was inactive.
`CC(C)C#N`: the compound was called inactive.
